ST2 IL33 inh: inhibitors of human ST2 (IL1RL1) binding to IL-33, primary screen, biochemical, AlphaLISA; Interleukin-1 receptor-like 1 (Homo sapiens), Q01638; AlphaLISA ST2-Fc/biotin-IL-33 interaction, 1 h; hit rate 2.3% among 78,000; inhibition, % for hits at 17 µM; in the data active means inhibition above about 30%
Target sequence (Q01638 whole entry, looked up): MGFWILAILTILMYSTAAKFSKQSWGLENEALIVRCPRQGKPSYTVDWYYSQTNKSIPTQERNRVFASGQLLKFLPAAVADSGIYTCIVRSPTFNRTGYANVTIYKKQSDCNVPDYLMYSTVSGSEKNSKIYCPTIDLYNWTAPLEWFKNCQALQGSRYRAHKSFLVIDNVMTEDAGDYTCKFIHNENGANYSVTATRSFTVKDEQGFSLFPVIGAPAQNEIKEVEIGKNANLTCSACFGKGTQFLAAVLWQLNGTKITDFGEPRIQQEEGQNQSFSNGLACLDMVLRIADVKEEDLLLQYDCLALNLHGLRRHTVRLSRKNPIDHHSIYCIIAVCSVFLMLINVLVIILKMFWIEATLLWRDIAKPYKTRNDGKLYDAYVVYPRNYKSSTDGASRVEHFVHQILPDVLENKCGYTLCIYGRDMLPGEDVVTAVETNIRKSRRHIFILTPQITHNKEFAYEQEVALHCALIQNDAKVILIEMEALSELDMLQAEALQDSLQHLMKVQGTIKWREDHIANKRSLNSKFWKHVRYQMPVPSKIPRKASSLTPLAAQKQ
Each line names hits and unclear results; the compound was inactive in the other large screens. The entries come from a sample that favours hits as a whole.

Cc1ccccc1CN1CCN(c2ccc([N+](=O)[O-])cc2)CC1	ST2 IL33 inh 36%
NC(Cc1cc(O)c(O)cc1O)C(=O)O (centres undefined)	ST2 IL33 inh 95%
Fc1cnccc1CN1CCC2(CCNCC2)C1	none
COc1cc(/C=C/[N+](=O)[O-])c(OC)cc1C	ST2 IL33 inh 42%
NC(=O)c1ccccc1NC(=O)c1cccn(Cc2ccccc2Cl)c1=O	none
CC(=O)Nc1ccc(NC(=O)c2cccn(Cc3ccc(C(F)(F)F)cc3)c2=O)cc1	none
Cc1c(CCN)c2ccccc2n1Cc1ccccc1	none
Cc1ccccc1CN1CCN(c2cccc(Cl)c2)CC1	none
O=C(CNS(=O)(=O)c1cccs1)N1CC2CC(C1)c1cccc(=O)n1C2 (centres undefined)	none
O=C1c2no[n+]([O-])c2C(=O)c2c1no[n+]2[O-]	none
O=C(NCc1cccnc1)[C@H]1CN2CCC1C[C@@H]2Cn1cc(-c2cccc(O)c2)nn1 (some centres undefined)	none
O=S(=O)(NC[C@H]1C[C@@H]2CCN1C[C@@H]2CN1CCN(c2ccccc2)CC1)c1ccc(Cl)cc1	none
Cc1ccc(S(=O)(=O)NC[C@H]2C[C@@H]3CCN2C[C@@H]3CN2CCN(c3ccc(F)cc3)CC2)cc1	none
COCc1cn(C[C@H]2C[C@@H]3CCN2C[C@@H]3C(=O)NC(C)C)nn1	none
O=C(CN1CCCN(Cc2ccccc2Cl)S1(=O)=O)N1CCCC1	none

Bioassay records as filed in PubChem.
